Test results from PubChem BioAssay (NCATS).
Records with an inconclusive call do not appear. Activity calls are given as the source filed them. The call rests on the fitted dose curve; in most records, active means well fitted curve in the direction sought with a large enough effect; inconclusive means small, poorly fitted or top-dose-only effect, or another doubt; inactive means no such curve, though single readings can be large; an effect the other way counts as inactive or inconclusive.

Key:
[1] = qHTS of pediatric cancer cell lines to identify multiple opportunities for drug repurposing: Confirmatory screen for SK-N-MC cells (AID 1347111);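 further: cells exposed to compound for 48 h before the readout; nearly all actives have a fitted effect of over 70% in size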
Method in brief: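 Seed 500-1,000 cells/well; rest 5 h at 37 degrees C. Pin-transfer compounds, 11-point titration. Incubate 48 h. Add CellTiter-Glo, 15 min RT, read luminescence.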

[2] = qHTS of pediatric cancer cell lines to identify multiple opportunities for drug repurposing: Confirmatory screen for BT-12 cells (AID 1347112);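 further: viability read after 48 h of compound exposure; nearly all actives have a fitted effect of over 55% in size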
Method in brief: (§1)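 Cells (500-1,000/well) rested 5 h, then received compounds for 48 h; metabolically active cells were measured by CellTiter-Glo luminescence. Final concentrations spanned up to 46 µM (MIPE, 11-point) or 0.59 nM-46 µM (NPC, 8-point) in primary screens, 11-point in follow-ups.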

[3] = qHTS of pediatric cancer cell lines to identify multiple opportunities for drug repurposing: Confirmatory screen for LAN-5 cells (AID 1347113); further: nearly all actives have a fitted effect of over 65% in size
Method in brief: as §1

[4] = qHTS of pediatric cancer cell lines to identify multiple opportunities for drug repurposing: Confirmatory screen for NB-EBc1 cells (AID 1347115);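 further: cells exposed to compound for 48 h before the viability read; nearly all actives have a fitted effect of over 45% in size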
Method in brief: as §1

[5] = qHTS of pediatric cancer cell lines to identify multiple opportunities for drug repurposing: Confirmatory screen for SJ-GBM2 cells (AID 1347116); further: nearly all actives have a fitted effect of over 60% in size
Method in brief: (§2)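 Viability measured as metabolically active cells via CellTiter-Glo luminescence following 48 hours of compound exposure, 11-point dilutions in confirmatory testing. 500-1,000 cells/well plated 5 hours before dosing; controls were DMSO and 2.3 µM bortezomib.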

[6] = qHTS of pediatric cancer cell lines to identify multiple opportunities for drug repurposing: Confirmatory screen for TC32 cells (AID 1347118);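 further: cells exposed to compound for 48 h before the read; nearly all actives have a fitted effect of over 65% in size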
Method in brief: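 qHTS, TC32, 48 h drug treatment, CellTiter-Glo luminescence as a proxy for metabolically active cells; primary top concentration 46 µM (MIPE 11-pt, NPC 8-pt); confirmatory 11-pt.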

[7] = qHTS of pediatric cancer cell lines to identify multiple opportunities for drug repurposing: Confirmatory screen for MG 63 (6-TG R) cells (AID 1347119); further: nearly all actives have a fitted effect of over 55% in size
Method in brief: as §1

[8] = qHTS of pediatric cancer cell lines to identify multiple opportunities for drug repurposing: Confirmatory screen for control Hh wild type fibroblast cells (AID 1347121); further: nearly all actives have a fitted effect of over 70% in size
Method in brief: as §1

[9] = qHTS of pediatric cancer cell lines to identify multiple opportunities for drug repurposing: Confirmatory screen for U-2 OS cells (AID 1347122); further: nearly all actives have a fitted effect of over 65% in size
Method in brief: as §1

[10] = qHTS of pediatric cancer cell lines to identify multiple opportunities for drug repurposing: Confirmatory screen for DAOY cells (AID 1347114); further: nearly all actives have a fitted effect of over 65% in size
Method in brief: as §2
Potency means the concentration at half of the fitted maximal effect.

| Compound | Potency [1] | Potency [2] | Potency [3] | Potency [4] | Potency [5] | Potency [6] | Potency [7] | Potency [8] | Potency [9] | Potency [10] |
| --- | --- | --- | --- | --- | --- | --- | --- | --- | --- | --- |
| CCc1ccc(OCc2ccccc2C(=O)Nc2ccc3nc(C)cc(N)c3c2)cc1 | 0.827 µM (active) | 9.27 µM (active) | 7.37 µM (active) | 8.27 µM (active) | 11.7 µM (active) | 1.17 µM (active) | 4.14 µM (active) | 9.27 µM (active) | 8.27 µM (active) | – |
| Nc1ncnc2c1ncn2[C@@H]1O[C@@H](CO)[C@H](O)[C@H]1O | inactive | inactive | inactive | inactive | inactive | inactive | inactive | – | inactive | inactive |
| CC1(C)CCC[C@@]2(C)[C@@H]1CC[C@@]1(C)OC(=O)C[C@H]21 | 26.1 µM (active) | inactive | inactive | inactive | – | – | inactive | inactive | inactive | inactive |
| OC[C@H]1O[C@@H](n2cnc3c2NC=NC[C@@H]3O)C[C@H]1O | 8.27 µM (active) | inactive | inactive | inactive | – | 8.27 µM (active) | inactive | inactive | inactive | inactive |
| C=C1C(=O)[C@@]23C(CC[C@@H]1[C@H]2O)[C@@]12CO[C@]3(O)[C@@H](O)[C@@H]1C(C)(C)CC[C@@H]2O (stereo partly drawn) | 4.65 µM (active) | 7.37 µM (active) | 4.14 µM (active) | 8.27 µM (active) | 20.8 µM (active) | 13.1 µM (active) | 10.4 µM (active) | inactive | – | 11.7 µM (active) |
| O=C(NCc1ccncc1)C12C[C@H]3C[C@@H](C1)CC(c1ccc(Cl)cc1)(C3)C2 | 9.27 µM (active) | 26.1 µM (active) | – | – | – | 9.27 µM (active) | – | inactive | 26.1 µM (active) | 13.1 µM (active) |
| CCCCCCCCCCCC1=C(O)C(=O)C=C(O)C1=O | 16.5 µM (active) | inactive | – | inactive | inactive | 10.4 µM (active) | inactive | inactive | – | inactive |
| O=C(O)CCC1CCC(c2cc(F)ccc2F)(S(=O)(=O)c2ccc(Cl)cc2)CC1 (stereo not drawn) | 20.8 µM (active) | 26.1 µM (active) | – | inactive | inactive | 20.8 µM (active) | inactive | inactive | – | – |
| COc1cc(N2CCC(N3CCN(C)CC3)CC2)ccc1Nc1ncc(Cl)c(Nc2ccccc2S(=O)(=O)C(C)C)n1 | 0.657 µM (active) | – | 0.185 µM (active) | 14.7 µM (active) | 23.3 µM (active) | 1.85 µM (active) | 0.827 µM (active) | 20.8 µM (active) | 0.465 µM (active) | 16.5 µM (active) |
| O=C(O)c1ccc(-c2c[nH]c3ncc(-c4ccccc4)cc23)cc1C1CCCC1 | 9.27 µM (active) | inactive | inactive | inactive | inactive | inactive | inactive | inactive | – | inactive |
| O=C(O)c1ccc(-c2cc3cccnc3c(-c3ccc4nonc4c3)n2)cc1 | 2.33 µM (active) | 4.14 µM (active) | – | – | – | 2.61 µM (active) | – | – | – | – |
| COc1ccc(-c2coc3cc(O)cc(O)c3c2=O)cc1 | 1.04 µM (active) | inactive | – | inactive | – | 1.04 µM (active) | inactive | inactive | inactive | inactive |
| CC(C)n1nc(-c2ccc3oc(N)nc3c2)c2c(N)ncnc21 | 0.0737 µM (active) | 0.117 µM (active) | 0.131 µM (active) | – | 0.165 µM (active) | 0.0465 µM (active) | 0.0465 µM (active) | – | 0.0928 µM (active) | 5.85 µM (active) |
| CN[C@@H](C)C(=O)N[C@H]1CN(C(=O)CC(C)C)CC[C@H]2CC[C@@H](C(=O)NC(c3ccccc3)c3ccccc3)N2C1=O | 7.37 µM (active) | inactive | inactive | inactive | inactive | 8.27 µM (active) | inactive | inactive | inactive | – |
| CO[C@H]1C=CC=C(C)C(=O)NC2=CC(=O)C(NCCN(C)C)=C(C[C@@H](C)C[C@H](OC)[C@@H](O)[C@@H](C)C=C(C)[C@@H]1OC(N)=O)C2=O | 0.827 µM (active) | – | inactive | – | inactive | – | inactive | inactive | – | 18.5 µM (active) |
| COc1cc2ncnc(Nc3ccc(F)c(Cl)c3)c2cc1OCCCN1CCOCC1 | 33.9 µM (active) | 42.7 µM (active) | 33.9 µM (active) | – | 2.4 µM (active) | 33.9 µM (active) | 67.6 µM (active) | 47.9 µM (active) | 26.9 µM (active) | 38 µM (active) |
| CN(C)C1CCN(C(=O)c2ccc(NC(=O)Nc3nc(N4CCOCC4)nc(N4CCOCC4)n3)cc2)CC1 | 0.208 µM (active) | – | 0.261 µM (active) | 16.5 µM (active) | 1.47 µM (active) | 0.0657 µM (active) | 0.233 µM (active) | – | 3.69 µM (active) | 14.7 µM (active) |
| CC1(C)CCC(CN2CCN(c3ccc(C(=O)NS(=O)(=O)c4ccc(NCC5CCOCC5)c([N+](=O)[O-])c4)c(Oc4cnc5[nH]ccc5c4)c3)CC2)=C(c2ccc(Cl)cc2)C1 | 18.5 µM (active) | inactive | 5.85 µM (active) | – | inactive | inactive | inactive | inactive | – | inactive |
| O=C1C(Cl)=C(NCCN2CCOCC2)C(=O)c2ncccc21 | 1.04 µM (active) | 2.61 µM (active) | 2.93 µM (active) | 5.85 µM (active) | 14.7 µM (active) | 1.04 µM (active) | 1.04 µM (active) | 20.8 µM (active) | 1.65 µM (active) | 7.37 µM (active) |
| CC1(C)O[C@H]2C[C@@H]3[C@H]4CCC5=CC(=O)C=C[C@]5(C)[C@@]4(F)[C@@H](O)C[C@]3(C)[C@]2(C(=O)CO)O1 | inactive | inactive | inactive | – | inactive | – | inactive | – | inactive | inactive |
| Oc1ccc(C2CCN(c3ccnc4ccccc34)CC2)cc1O | 18.5 µM (active) | 13.1 µM (active) | – | 14.7 µM (active) | 1.17 µM (active) | 9.27 µM (active) | 2.33 µM (active) | 7.37 µM (active) | 2.93 µM (active) | 5.85 µM (active) |
| CCOc1ccc(Nc2nc(-c3c(C)nc4ccccn34)cs2)cc1 | 0.0928 µM (active) | – | 1.47 µM (active) | – | – | 0.117 µM (active) | 0.104 µM (active) | inactive | 0.165 µM (active) | 0.0465 µM (active) |
| CC(=O)Oc1cc2c(s1)CCN(C(C(=O)C1CC1)c1ccccc1F)C2 (stereo not drawn) | inactive | inactive | inactive | inactive | 4.14 µM (active) | inactive | inactive | inactive | – | – |
